Results from ChEMBL document CHEMBL3433997, “St. Jude Leishmania screening dataset” (2016).

These compounds were tested against Solute carrier family 2, facilitated glucose transporter member 1 (Homo sapiens) (UniProt P11166) (assay: ST_JUDE_LEISH: Cytotoxicity at 2uM final concentration against transgenic Leishmania Mexicana promastigotes LmGLUT1 that are glucose transport deficient and complemented with the human glucose transporter GLUT1. Activity is measured by DNA content using SYBR green in vitro).
Solute carrier family 2, facilitated glucose transporter member 1 (Homo sapiens), sequence (P11166 whole entry): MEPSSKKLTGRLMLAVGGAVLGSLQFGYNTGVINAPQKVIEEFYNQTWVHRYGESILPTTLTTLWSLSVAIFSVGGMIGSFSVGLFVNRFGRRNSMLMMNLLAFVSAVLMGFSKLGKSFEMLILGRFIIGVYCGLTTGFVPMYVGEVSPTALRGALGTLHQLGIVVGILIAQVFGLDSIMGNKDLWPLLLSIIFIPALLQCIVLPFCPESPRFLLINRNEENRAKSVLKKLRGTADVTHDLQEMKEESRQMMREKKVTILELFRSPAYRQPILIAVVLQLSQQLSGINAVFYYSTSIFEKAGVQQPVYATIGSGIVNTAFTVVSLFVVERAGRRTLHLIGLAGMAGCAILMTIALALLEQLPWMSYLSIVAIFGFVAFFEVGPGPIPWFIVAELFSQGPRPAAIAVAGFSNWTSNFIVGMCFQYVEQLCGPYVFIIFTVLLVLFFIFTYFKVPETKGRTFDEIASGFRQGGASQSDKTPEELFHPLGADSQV
Format: functional

Q: With `Cc1c(C)n(C2CCCCC2)c2ncnc(OC3CCN(CC(=O)NC4CC4)CC3)c12` as the compound, how does the inhibition read?
A: -0.52%

Q: With `O=C(Cc1ccc(Cl)cc1)NC1CCN(c2ccnc3cc(Cl)ccc23)C1` (stereo not given) as the compound, how does the inhibition read?
A: -0.91%

Q: Which inhibition does the source give for `COc1cc(NC(=O)c2ccc(-c3ccccc3)cc2)ccc1OCCCN1CCC(c2ccccc2)CC1` here?
A: 0.2%

Q: Which inhibition does the source give for `Cc1cc(NC(=O)c2sc3ccccc3c2O)no1` here?
A: 2.41%

Q: `COc1cc2nc(N3CCN(C(=O)c4c(Cl)nsc4-c4ccccc4Cl)CC3)nc(N)c2cc1OC` was tested. Which inhibition did it give?
A: 10.5%

Q: `CN1CCC(NCc2ccc(-c3cccc(S(=O)(=O)NCc4ccccc4)c3)cc2)CC1` was tested. Which inhibition did it give?
A: 2.23%

Q: How did the inhibition turn out when `CCOc1cc(C)ccc1C1CCN(CCCCNC(=O)c2coc(-c3ccc(Cl)cc3)c2)CC1` was run?
A: 0.96%

Q: Which inhibition does the source give for `CC1(C)CN(CCC2CCC(NC(=O)/C=C/c3ccc(F)cc3F)CC2)Cc2ccc(C#N)cc21` (stereo not given) here?
A: 2.36%

Q: How did the inhibition turn out when `COc1cc2c(cc1CCNCCCCNCCc1cc3c(cc1OC)CCCC3)CCCC2` was run?
A: 99.4%

Q: Which inhibition does the source give for `Cc1cccc2nc(-c3ccc(-c4ccc(CN5CCCC(O)C5)cc4)s3)[nH]c12` (stereo not given) here?
A: 6.59%

Q: With `O=C1C(C2CCC(c3ccc(Cl)cc3)CC2)=C2OCC3COC2(O3)c2ccccc21` (stereo not given) as the compound, how does the inhibition read?
A: 1.13%

Q: With `O=C(Nc1cccc(C(F)(F)F)c1)N1CCOC(CCN2CCC(c3ccccc3)CC2)(c2ccc(Cl)c(Cl)c2)C1` (stereo not given) as the compound, how does the inhibition read?
A: 1.69%

Q: For `C/C=C/COc1ccc2ccccc2c1CNCCCCCCCCNCc1c(OC/C=C/C)ccc2ccccc12`, which inhibition is on record?
A: 16.7%

Q: How did the inhibition turn out when `Cc1ccc(O)c(-c2cc(C(=O)Nc3ccc(S(=O)(=O)N4CCCC(C)C4)cc3)[nH]n2)c1` (stereo not given) was run?
A: -0.03%

Q: For `Cc1ccccc1C1CCN(C2CCC(NC(=O)/C=C/c3cccc(F)c3)CC2)CC1` (stereo not given), which inhibition is on record?
A: 6.96%
